PubChem BioAssay AID1508600 (Functional Genomics Laboratory (NCATS/FGL), 2020)
Out of some 53,000 sequences screened, about 3,700 (7%) were called active. Shown is part of a subset that was picked to be rich in actives. Values without a mark were called inactive.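 The calls were made as follows: active = gene knockdowns whose robust z-score for IL-1 alpha signal is at least 2 or at most -2, so actives lie on both sides; inactive = the rest.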

Assay: Components of the Cytosolic LPS Sensing Pathway: Gene Identification via Genome-wide siRNA Screen;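 also: robust z of the log signal after scaling to non-targeting control siRNA wells of the plate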
Conditions: RAW264.7 macrophages, IL-1a HTRF, actives lie on both sides, screened at 100 nM (by protocol), cells primed 5 h with Pam3CSK4 first
Procedure, shortened: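 Read-out: IL-1a HTRF on supernatant, divided by plate negative-control median ×100, log-transformed and converted to robust z-score. Cells were RAW264.7 given 100 nM siRNA, Pam3CSK4-primed 5 hours, then LipidA-transfected 24 hour.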

| Sequence | z-score |
| --- | --- |
| GGUUCUGUAAAUUCAACUATT against Zfp593 | 0.706 |
| GAGUUCCAGUUUAUCCCUUTT against Klra1 | -2.06 (active) |
| GGAGUUUGGGAACACUUUGTT against Apoc1 | 0.617 |
| GGAUCCAUCCGUCUCUAAGTT against Rprd2 | 0.628 |
| GGUAGAAUUGUGAUCUCAGTT against Bco2 | -0.411 |
| GGACUGUAUGUGGAAUGGCTT against Bmyc | -0.46 |
| GGAAGCACGUUGGAAGGAUTT against Olfr845 | 0.461 |
| GGUUUUAUUAACUCUGUGATT against Olfr1013 | 0.453 |
| GGACAAAAUAAUGCUUUCUTT against Cnnm1 | 0.0436 |
| GCCUCUCAACAUGAAUUAATT against Gm9918 | 0.524 |
| GCUGAAUAGCCUCUAUCUATT against Rasgrp4 | 0.261 |
| GGUGAAGUCUUACCUAUACTT against Aacs | -0.598 |
| GGAUGAAGACCUUGAACGGTT against Slc28a3 | 1.48 |
| GGUUCAAGGUGAAGACUCCTT against Reg3b | 0.793 |
| GGUGAAGACAGAAUUUCCGTT against 1700128F08Rik | -1.01 |
| GGCUCAUGGAAAACUCUAUTT against Hspa9 | 2.24 (active) |
| GGAUCAAAAACACAUACUUTT against Adgre4 | 2.37 (active) |
| CCAUUGACACCUUAAAUAUTT against Cnot3 | 0.131 |
| GUUCUUCUCUGUUGGUGCUTT against Vmn1r24 | -2.12 (active) |
| GCCACAACAAACCUACGACTT against Xpc | -1.32 |
| CCAUUAAUAAAGCGUGGGUTT against Cacybp | 0.562 |
| GGGUGAGAUGAAAUGCAUCTT against Efemp2 | 0.264 |
| GGAAGGUCAAAGUCCUUUATT against Pitpnm2 | -0.685 |

| Sequence | z-score |
| --- | --- |
| CGCGUACGACUUCUACAAATT against Hmgcs2 | 0.775 |
| CGUUCAGUGUCUGCAGGUUTT against Mrps12 | -0.0575 |
| GCUACAGGAUAAGUCCAAUTT against Kpnb1 | -2.01 (active) |
| GGAGAUCUUAGAGAAAUUATT against Pak1 | -0.956 |
| GGAAAAGGAGGAGAGUUAUTT against Nkapl | 0.153 |
| GCUAUCAUGAAGCUAAAUGTT against Igf2bp1 | 0.267 |
| CGUCAAUUCACACCAUUCATT against Gsk3a | -1.25 |
| GGAUUGUGCAGAGCAUCUGTT against Card14 | -1.45 |
| GGCCUUCCGCAUUUUAUCATT against Zfp729a | 2.43 (active) |
| CGGUGAUCGUCAUUUUAUUTT against Ap4m1 | 2.47 (active) |
| GGAUGGUUACUAUCAGACUTT against Exoc3 | 0.187 |
| GGAAACAUCUUGUUGAAGATT against BC106179 | 0.361 |
| GGUAUCAGUAGCUGAUGUGTT against Pde8a | 1.36 |
| CCUUCUGUAGUUGGAAUCATT against Them5 | 1.41 |
| GCAUCUUAGGCAUUGCUAGTT against Pcna | -0.156 |
| GGAGUUGAGGUGAUUAUCUTT against Olfr1222 | -2.33 (active) |
| GGAACACUGUAUCUUACGGTT against Mtmr6 | 0.599 |
| GGGUGAUUUCUACCUUCAATT against D630003M21Rik | -0.496 |
| GGUGUUGAACAAAUUAACUTT against Pprc1 | 0.508 |
| GGCGGCCUAUAUGAGGUUCTT against Cftr | 0.548 |
| CGCAGUUCAUCGCAUGAUUTT against Arhgef12 | 0.611 |
| GGAAAAAGAUGCGACAAUGTT against A930012O16Rik | -1.01 |
| GGUAACAAAUGCUGUUUUATT against Cul1 | 0.459 |

| Sequence | z-score |
| --- | --- |
| GGUCUUGGAGGAUCCCAAUTT against Tex13a | -1.55 |
| CCCAAUCCUGUCAAUAGUCTT against Gfpt1 | -0.911 |
| GGUGAUUGCUGAAGACGAGTT against Fbxw8 | -0.172 |
| GCUAAAGAUGAGCGUACAUTT against Myh10 | 1.44 |
| GCGAGAAUUGGACAAAUUATT against Acot12 | 0.784 |
| CCUCAACACUCAGCUCAAUTT against Ifna14 | -2.67 (active) |
| GGCCUACCUGGUUGAGAAATT against Spam1 | 1.44 |
| CCACAGUAUCAUGUAACUATT against Il1a | -2.23 (active) |
| CUACGUGCUAGCUCAAGGATT against Mmp28 | -1.1 |
| GGAAAGAAAAAUCAGAGAATT against Adprhl1 | -0.866 |
| GGUUGUCAAGAAAUUACCCTT against Marchf10 | 2.14 (active) |
| CCUAUAAAGCUCUAAAGGATT against Caprin1 | 0.115 |
| GGAUGAGCAGAUGCUCCAATT against Mtmr7 | 0.451 |
| GGUCAAUGGCCACAAGUUCTT against Prkce | 0.421 |
| GGAUCAACAGUCAAUUGUGTT against Tax1bp1 | -2.16 (active) |
| GGGUGCUUACAGAAUAUCUTT against Ms4a19 | 1.07 |
| CCAAACACUAUGUGACAAGTT against Trim8 | -0.626 |
| GGGUUCUGUGUAAAUGUAUTT against Gzma | 0.203 |
| CGGUUAGACAGUGCACCAATT against Dnm1 | 0.4 |
| GCGGACAUGAGUUUGAAUGTT against Bnipl | -0.858 |
| GGCUGGAUUAUUUUUUCUUTT against Usp4 | 0.921 |
| GGACCUUAAGAGAUAUCAATT against Acsm4 | 2.9 (active) |
